Test results as given in PubChem BioAssay (Tox21).
Records with an inconclusive call do not appear. Unmarked numbers belong to inactive results. Calls follow the shape of the full dose curve.

Assay: qHTS assay to identify small molecule agonists of the endoplasmic reticulum stress response signaling pathway - cell viability counter screen (AID 1159517);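 also: HeLa cells carrying an ER stress response element beta-lactamase reporter; nearly all actives have a fitted effect of over 50% in size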
Settings: ESRE-bla HeLa viability, CellTiter-Glo luminescence, 5 h; series mostly up to 61 µM; activity change, negative = cytotoxicity: at the top concentration
Procedure, shortened: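 Luminescence readout: CellTiter-Glo, 30 min RT, same wells as the ESRE-bla reporter read. HeLa ESRE-bla, 1,500 cells/well, o/n 37 C; cpd 5 hr 37 C/5% CO2.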
% is scaled to controls: 0 for no effect and ±100 for the full control effect.

Row | SMILES | activity change, negative = cytotoxicity
1 | COc1cc2nc(N(C)CCCNC(=O)C3CCCO3)nc(N)c2cc1OC (configuration not stated) | 20.2%
2 | CCCCC(CC)COC(=O)CCCCCCCCC(=O)OCC(CC)CCCC (configuration not stated) | -0.232%
3 | CN(C)C(=O)NC1(c2ccccc2)CCN(CC[C@@]2(c3ccc(F)c(F)c3)CN(C(=O)c3ccccc3)CCO2)CC1 | -1.73%
4 | O=[N+]([O-])c1ccc(NCCO)c(OCCO)c1 | -22.4%
5 | COc1ccc2cccc(CCNC(C)=O)c2c1 | 12.7%
6 | O=C(NCC1CN(c2ccc(N3CCOCC3=O)cc2)C(=O)O1)c1ccc(Cl)s1 (configuration not stated) | -4.91%
7 | CC1=CC=C(C(C)C)CC1 | -6.71%
8 | CC(=O)c1cccc([N+](=O)[O-])c1 | -5.96%
9 | C=CCOC(=O)CCC1CCCCC1 | -2.93%
10 | CC(=O)[O][Al] | 2.64% [at 78.8 µM]
11 | COc1ccc(C)cc1[N+](=O)[O-] | 12.1% [at 78.8 µM]
12 | COCC(C)OC(C)=O (configuration not stated) | 1.97%
13 | CCOc1ccc(N=Nc2ccc(/C=C/c3ccc(N=Nc4ccc(OCC)cc4)cc3S(=O)(=O)O)c(S(=O)(=O)O)c2)cc1 | 9.64%
14 | CC(C)Cc1ccc(C(C)C(=O)OCc2ccccn2)cc1 (configuration not stated) | -10.4%
15 | CCOc1ccc(O)cc1 | -17.7%
16 | O=C(O)c1ccco1 | -0.35%
17 | CC[N+](C)(CC)CCOC(=O)C(O)(c1ccccc1)C1CCCCC1 (configuration not stated) | 0.901%
18 | CCCCC1=NC2(CCCC2)C(=O)N1Cc1ccc(-c2ccccc2-c2nn[nH]n2)cc1 | 7.31%
19 | Cc1ccc(C(C)OC(=O)C2(C)CCC(C(=O)O)C2(C)C)cc1 (configuration not stated) | 6.72%
20 | Cc1c(N)cccc1[N+](=O)[O-] | 4.61% [at 78.8 µM]
21 | COc1cc2nc(Cl)nc(N)c2cc1OC | 13%
22 | Nc1ccccc1S(=O)(=O)c1ccccc1 | -12.6%
